# Source: PubChem BioAssay (several laboratories)
# Most compounds without a hit are left out; they make up all but 1% or so of the library.
# NPR1 activator = GC-A (human) enzyme activation. 370,000 compounds, 0.14% hits. AID 1671463. HEK293 GC-A cells, cGMP TR-FRET, EC30 ANP; 0% at EC30 ANP, 100% saturating ANP. P16066. activation, % at 10 µM; in the data active = activation above about 40%
# Target sequence (P16066 whole entry, looked up): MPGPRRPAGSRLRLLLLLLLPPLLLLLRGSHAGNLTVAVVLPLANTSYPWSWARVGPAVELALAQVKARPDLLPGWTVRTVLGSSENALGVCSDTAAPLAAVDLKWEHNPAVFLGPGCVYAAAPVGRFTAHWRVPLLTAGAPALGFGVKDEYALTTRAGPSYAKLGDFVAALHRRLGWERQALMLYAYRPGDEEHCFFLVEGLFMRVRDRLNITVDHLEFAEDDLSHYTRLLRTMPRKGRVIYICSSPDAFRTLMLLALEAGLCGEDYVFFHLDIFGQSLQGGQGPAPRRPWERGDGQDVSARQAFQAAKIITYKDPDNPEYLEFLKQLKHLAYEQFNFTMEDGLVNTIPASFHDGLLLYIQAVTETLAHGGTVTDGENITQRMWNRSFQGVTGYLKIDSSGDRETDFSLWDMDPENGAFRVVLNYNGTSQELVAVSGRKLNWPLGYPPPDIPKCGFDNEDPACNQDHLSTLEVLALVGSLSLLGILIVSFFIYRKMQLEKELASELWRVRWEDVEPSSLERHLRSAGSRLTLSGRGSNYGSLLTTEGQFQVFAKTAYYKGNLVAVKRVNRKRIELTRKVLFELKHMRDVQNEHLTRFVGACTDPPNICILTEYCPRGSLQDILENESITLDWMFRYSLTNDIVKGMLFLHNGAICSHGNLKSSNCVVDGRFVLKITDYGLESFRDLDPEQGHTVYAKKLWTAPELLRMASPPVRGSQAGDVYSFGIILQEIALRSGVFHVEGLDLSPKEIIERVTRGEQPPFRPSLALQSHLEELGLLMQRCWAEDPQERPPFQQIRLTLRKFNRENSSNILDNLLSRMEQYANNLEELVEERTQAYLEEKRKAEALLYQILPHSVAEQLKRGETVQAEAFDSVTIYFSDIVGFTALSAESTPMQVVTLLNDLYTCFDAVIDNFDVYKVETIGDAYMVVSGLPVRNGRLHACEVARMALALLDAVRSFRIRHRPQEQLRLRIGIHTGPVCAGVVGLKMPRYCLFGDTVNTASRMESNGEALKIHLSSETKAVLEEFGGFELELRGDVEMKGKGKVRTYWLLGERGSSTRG
# HSV replic up = increases HSV replication in cells. HSV replication augmentation in cells, fold increase. maximum fold increase. 220,000 compounds, 0.005% hits. AID 1956; in the data active = maximum fold increase above about 1.5; inconclusive = no clear call, values can overlap the other calls; tested in PC3 cells
# Efflux pump inh = blocks antifungal efflux pumps in multiplex yeast assay. S. cerevisiae Candida pump triplex, Nile Red efflux. 330,000 compounds, 0.44% hits. AID 485275. inhibition, % at 10 µM;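 active = plate passing quality check with inhibition over a set limit, or well fluorescence over plate mean plus 4 SD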;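 note: Nile Red retained in pooled yeast measured as flow cytometry median fluorescence; higher means more Nile Red kept so more efflux inhibition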
# GC-B act = GC-B (human) receptor activation. 370,000 compounds, 0.11% hits. P20594. AID 1920062. HEK293-GC-B cells, CNP EC30, cGMP TR-FRET; 0% at EC30 CNP, 100% saturating CNP. activation, % at 10 µM;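 active = activation at 10 µM reaching about 35% in either raw or pattern-adjusted values, limit read from the data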
# Bfl-1 A1 inh = inhibitors of the anti-apoptotic protein A1, read as caspase activation; MEF A1-2A-BIM cells, Caspase-Glo 3/7 luminescence, 3 h; percent of clofoctol response, vehicle zero; caspase activation, % (concentration not given with the values); 330,000 compounds, 0.066% hits; AID 2462;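 active = over half of replicate activation scores above 10%, or exactly half above 10 with the replicate mean above 10; inconclusive = replicate mean below 10 yet half the replicates above 10; inactive = over half of replicates below 10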
# H9c2 TAG inh = inhibitors of triacylglycerol accumulation | 230,000 compounds, 0.66% hits | H9c2 cells, Nile Red lipid (TAG) fluorescence; cells loaded with 200 µM oleic acid | inhibition, % at 12.5 µM;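 active = pattern-corrected inhibition of lipid staining of at least 50% with the nuclear-stain viability signal not falling by more than 50%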
# Cmpd fluor yeast = compound fluorescence in yeast efflux pump counter-screen. fluorescence ratio to DMSO, % at 10 µM. shares compounds with Efflux pump inh. AID 588517. 1,700 compounds, 4% hits. S. cerevisiae AD/pABC3, flow cytometry;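 active = fluorescence ratio to DMSO above its plate's cutoff, the plate mean ratio plus 5 SD, cut at about 210% in these data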;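 note: unstained yeast with no Nile Red so the signal is compound autofluorescence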
# Mdr1 pump inh = blocks the Candida albicans Mdr1 efflux pump in yeast. 1,700 compounds, 1% hits. inhibition, % at 10 µM. shares compounds with Efflux pump inh. AID 588518. S. cerevisiae AD/CaMDR1, Nile Red efflux, flow cytometry; in the data active = inhibition above about 26%;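 note: higher means more Nile Red retained so more efflux inhibition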
# Cdr2 pump inh = blocks the Candida albicans Cdr2 efflux pump in yeast; S. cerevisiae AD/CaCDR2, Nile Red retention, flow cytometry; shares compounds with Efflux pump inh; 1,700 compounds, 4% hits; Nile Red retention ratio vs DMSO, % at 10 µM; in the data active = Nile Red retention ratio vs DMSO above about 190%;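 note: higher ratio means more blocking of Cdr2 efflux of the dye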
# CaCdr1 efflux inh = inhibitors of Candida albicans Cdr1 efflux pump | inhibition, % at 10 µM | 1,700 compounds, 1% hits | S. cerevisiae AD/CaCDR1, Nile Red efflux, flow cytometry | shares compounds with Efflux pump inh;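 active = inhibition above the screen-wide mean plus twice its standard deviation, cut at about 32% in these data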
# Numbers stand for hits; i = inactive; ? = inconclusive; nt = no result given; + = active, no number.
SMILES,NPR1 activator,HSV replic up,Efflux pump inh,GC-B act,Bfl-1 A1 inh,H9c2 TAG inh,Cmpd fluor yeast,Mdr1 pump inh,Cdr2 pump inh,CaCdr1 efflux inh
O=C(O)CC1c2ccccc2CCN1S(=O)(=O)c1cccs1 (centres undefined),i,nt,2.2,i,i,i,i,i,i,i
CC1=NN(c2nc3ccccc3[nH]2)C(=O)/C1=C/N(C)C,nt,i,2.4,nt,i,i,i,i,i,i
COc1ccc(-c2sc3cc(OC)ccc3c2-c2ccc(OCCN3CCOCC3)cc2)cc1,i,nt,i,i,nt,i,i,i,i,i
COC(=O)[C@]12C[C@H](CC(=O)NCc3ccc(OC)c(OC)c3)C(=O)N(CCc3ccc(OC)c(OC)c3)C1=C[C@H](C1CCCC1)O[C@@H]2C,i,nt,nt,i,nt,nt,nt,nt,nt,nt
CCOC(=O)/C(C#N)=C/C1=C(N2CCOCC2)C(C)(C)OCC1,i,i,0.9,i,i,i,i,i,i,i
Cc1c(C(=O)OCC(=O)NCCN2C(=O)CSC2=O)cccc1[N+](=O)[O-],i,nt,i,i,i,i,nt,nt,nt,nt
COc1ccc(CCNC(=O)C2=CCN(S(=O)(=O)c3ccc(F)cc3)CC2)cc1OC,i,nt,0.4,i,i,nt,i,i,i,i
Cc1ccccc1-c1nc(CSc2nc3c(c(=O)[nH]2)CCC3)c(C)o1,i,nt,i,i,i,i,nt,nt,nt,nt
OCCCn1c(C2CCCN2c2nc(-c3ccc(F)cc3)cs2)nc2cc(Cl)c(N3CCCCC3)cc21 (centres undefined),i,i,i,i,i,i,nt,nt,nt,nt
Clc1ccc(Sc2cc(N3CCOCC3)nc(-c3ccccc3)n2)cc1,i,i,i,i,i,nt,nt,nt,nt,nt
O=C(NCc1ccco1)c1cc(-c2ccccn2)nc2ccccc12,i,i,i,i,i,nt,nt,nt,nt,nt
O=C(O)c1cc(-c2cccnc2)nc2ccc(Br)cc12,i,i,i,i,i,i,nt,nt,nt,nt
COC(=O)C1=C(C)N=c2s/c(=C/c3ccoc3)c(=O)n2C1c1ccccc1 (centres undefined),nt,i,0.5,nt,i,nt,i,i,i,i
Cc1ccc(CN(Cc2cccnc2)C(=O)CN2C(=O)COc3ccccc32)o1,i,i,5.9,i,i,nt,i,i,i,i
COc1ccc(-c2sc3cc4c(cc3c2-c2ccc(OCCN3CCCCC3)cc2)OCO4)cc1,nt,nt,i,nt,nt,i,i,i,i,i
O=C(Cn1c2ccccc2c(=O)c2ccccc21)Nc1ccccc1F,i,i,17,i,i,nt,i,i,i,i
Cn1nnnc1Sc1ncnc2scc(-c3ccc(C#N)cc3)c12,i,nt,i,i,i,i,nt,nt,nt,nt
Cc1cn(-c2cc(NC(=O)c3ccc(C)c(Nc4nccc(-c5cccnc5)n4)c3)cc(C(F)(F)F)c2)cn1,i,nt,nt,i,nt,nt,nt,nt,nt,nt
COC(=O)c1ccc(N)c(N=CC2=C(O)CC(C)(C)CC2=O)c1,i,?,1.7,i,i,nt,i,i,i,i
O=C(Nc1cccs1)OC1CC2CC1[C@H]1CCCCN1C2 (some centres undefined),i,nt,nt,i,nt,nt,nt,nt,nt,nt
O=C(COC(=O)c1ccccc1Br)NCCN1C(=O)CSC1=O,i,i,1.1,i,i,i,i,i,i,i
COc1cc(OC)cc(-c2sc3ccc(OC)cc3c2-c2ccc(OCCN3CCCCC3)cc2)c1,nt,nt,+,nt,nt,i,i,70,nt,103
O=C(NC(=S)Nc1ccc2[nH]c(=O)[nH]c2c1)c1ccccc1Cl,i,nt,6.2,i,i,i,i,i,i,i
CCOC(=O)c1c(NC(=S)Nc2ccccc2)sc2c1CC(C)(C)SC2,i,i,0.5,i,i,i,i,i,245,i
Cc1ccc2nc3c(cc(S(=O)(=O)c4ccccc4)c(=N)n3Cc3ccco3)c(=O)n2c1,i,i,i,i,i,i,nt,nt,nt,nt
SMILES,NPR1 activator,HSV replic up,Efflux pump inh,GC-B act,Bfl-1 A1 inh,H9c2 TAG inh,Cmpd fluor yeast,Mdr1 pump inh,Cdr2 pump inh,CaCdr1 efflux inh
CCCSc1nnc(-c2c[nH]c3ccccc23)n1C,i,i,0.5,i,i,i,i,i,i,i
O=C(NCc1ccccc1F)C1C2C=CC3(CN(Cc4ccccc4)C(=O)C13)O2 (centres undefined),i,nt,nt,i,nt,nt,nt,nt,nt,nt
COc1ccc(NC(=O)Nc2cccc3c2O[C@H](CN(C)C(=O)Nc2ccc(OC)cc2)[C@@H](C)CN([C@H](C)CO)C3=O)cc1,i,nt,i,i,i,i,i,i,i,i
CCN(CC)c1ccc(/C=C/c2cccc[n+]2C)c(OC)c1,i,nt,21,i,i,nt,+,i,i,i
O=C(NCc1cccc2ccccc12)C1CCCN(c2nc3ccccc3o2)C1 (centres undefined),i,nt,nt,i,nt,nt,nt,nt,nt,nt
CCC(C)C(=O)Nc1nnc(CCc2ccccc2)s1 (centres undefined),i,nt,1.2,i,i,nt,i,i,i,i
COc1ccc(-c2c(-c3ccsc3)oc3ccc(N4CCOCC4)cc23)cn1,i,i,nt,i,?,i,nt,nt,nt,nt
O=C(NCC(c1cccs1)N1CCOCC1)c1ccc(Cl)c(S(=O)(=O)N2CCOCC2)c1 (centres undefined),i,i,1.1,i,i,i,i,i,i,i
NC1=NC[C@H](Cc2ccc(O)cc2)N1CCc1cccc(F)c1,i,i,i,i,i,i,i,i,i,i
COc1ccc(Nc2nc(N3CCCCC3)c3ccccc3n2)cc1,i,i,i,i,i,i,nt,nt,nt,nt
COC(=O)c1ccccc1NC1OC(=O)c2ccccc21 (centres undefined),i,i,91,i,i,i,i,i,i,i
COc1cccc(NC(=O)Nc2c(-c3ccc(C)cc3)nc3ncccn23)c1,i,nt,nt,i,nt,nt,nt,nt,nt,nt
CCOC(=O)c1ccccc1NC(=O)C1CC(=O)N(C2CCCCC2)C1 (centres undefined),i,nt,6.2,i,i,i,i,i,i,i
COc1ccccc1-c1sc2cc3c(cc2c1-c1ccc(OCCN2CCOCC2)cc1)OCO3,nt,nt,i,nt,nt,i,i,i,i,i
CCCOC(=O)c1ccc(NC(=O)C2C3CCC(C3)C2C(=O)O)cc1 (centres undefined),i,i,15,i,i,nt,i,i,i,i
O=C(CSc1nnc(-c2ccco2)n1-c1ccc(Cl)cc1)Nc1ccc(S(=O)(=O)Nc2nccs2)cc1,i,nt,nt,i,nt,nt,nt,nt,nt,nt
Cc1cc(C(=O)O)c(C)o1,i,nt,nt,i,nt,nt,nt,nt,nt,nt
O=C1c2cccc3c([N+](=O)[O-])ccc(c23)C(=O)N1c1ccccn1,i,nt,0.7,i,i,i,i,i,i,i
